Experimental data from PubChem BioAssay (Tox21).
Results filed as inconclusive are left out. Activity calls are given as the source filed them. Unless noted, calls follow the shape of the dose curve; as a rule, active = well fitted curve in the direction sought with a large enough effect in the repeat runs; inconclusive = weak or mixed curves; inactive = no such curve, though single readings can be large; an effect the other way counts as inactive or inconclusive.

Key:
[1] = qHTS assay to identify small molecule agonists of the peroxisome proliferator-activated receptor delta (PPARd) signaling pathway - cell viability counter screen (AID 743211); also: % is scaled to controls: 0 for no effect and ±100 for the full control effect; nearly all actives have a fitted effect of over 55% in size
Summary of the method: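 Following 5 h plating at 37 C and 5% CO2, PPARd UAS-bla HEK293H cells took up test compounds for 17 h. Viability was quantified by luminescence 30 min after CellTiter-Glo addition at room temperature.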

[2] = target: Peroxisome proliferator-activated receptor delta (Homo sapiens) (UniProt Q03181); test: qHTS assay to identify small molecule agonists of the peroxisome proliferator-activated receptor delta (PPARd) signaling pathway (AID 743212; calls by dose curve; also: % is scaled to controls: 0 for no effect and ±100 for the full control effect)
Chain of Peroxisome proliferator-activated receptor delta (Homo sapiens) (Q03181 whole entry, looked up): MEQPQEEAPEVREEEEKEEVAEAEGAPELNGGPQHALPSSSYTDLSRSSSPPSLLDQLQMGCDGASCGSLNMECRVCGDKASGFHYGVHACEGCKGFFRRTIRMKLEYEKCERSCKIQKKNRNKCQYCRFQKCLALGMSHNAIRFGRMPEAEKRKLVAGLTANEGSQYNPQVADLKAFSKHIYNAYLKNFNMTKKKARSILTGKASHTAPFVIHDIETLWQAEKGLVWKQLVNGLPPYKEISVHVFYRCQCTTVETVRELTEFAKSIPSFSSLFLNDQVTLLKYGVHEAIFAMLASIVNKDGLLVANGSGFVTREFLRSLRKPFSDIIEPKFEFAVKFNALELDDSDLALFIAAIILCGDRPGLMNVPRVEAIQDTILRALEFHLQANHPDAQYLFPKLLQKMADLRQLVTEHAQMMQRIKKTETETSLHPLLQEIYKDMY
Summary of the method: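 A PPARd-bla HEK293H line with beta-lactamase under an Upstream Activator Sequence is treated with compounds at 37 C. Substrate loading for 2 h at room temperature precedes the fluorescence measurement.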

[3] = qHTS assay to identify small molecule antagonists of the peroxisome proliferator-activated receptor delta (PPARd) signaling pathway - cell viability counter screen (AID 743213); also: % is scaled to controls: 0 for no effect and ±100 for the full control effect; nearly all actives have a fitted effect of over 50% in size
Summary of the method: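 Cytotoxicity counter screen: CellTiter-Glo luminescence read 30 min after addition, in the same wells as the reporter assay. There, PPARd UAS-bla HEK293H cells (3000/well) were treated 17 h at 37 C with compound and 300 nM L165041.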

[4] = target: Peroxisome proliferator-activated receptor delta (Homo sapiens) (UniProt Q03181); test: qHTS assay to identify small molecule antagonists of the peroxisome proliferator-activated receptor delta (PPARd) signaling pathway (AID 743215; active = well fitted inhibition curve with a large enough effect in the signal ratio in the repeat runs, not every such curve was filed as active; the % refers to the signal ratio;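 also: cells stimulated with agonist L165041 at 300 nM final during compound exposure; series mostly up to about 62 µM; % is scaled to controls: 0 for no effect and ±100 for the full control effect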)
Summary of the method: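 Read-out is beta-lactamase FRET fluorescence, measured 2 h after substrate addition at room temperature. Beforehand, UAS-bla HEK293H cells carrying the PPARd reporter were exposed to compounds with L165041 at 300 nM final for 17 h at 37 C.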

[5] = qHTS assay to identify small molecule agonists of the farnesoid-X-receptor (FXR) signaling pathway - cell viability counter screen (AID 743218); also: % is scaled to controls: 0 for no effect and ±100 for the full control effect; nearly all actives have a fitted effect of over 45% in size
Summary of the method: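 HEK 293T FXR-bla cells; 5 h pre-incubation, 16 h compound exposure at 37 C; LiveBLAzer substrate 2 h RT, then CellTiter-Glo 30 min RT, luminescence.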

[6] = qHTS assay to identify small molecule antagonists of the farnesoid-X-receptor (FXR) signaling pathway - cell viability counter screen (AID 743221; active = well fitted cell-killing curve with a large enough effect in the repeat runs, not every such curve was filed as active; also: % is scaled to controls: 0 for no effect and ±100 for the full control effect; nearly all actives have a fitted effect of over 50% in size)
Summary of the method: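 Compound effects on cell number were measured as CellTiter-Glo luminescence in HEK 293T cells expressing FXR-UAS-bla, after 16 h at 37 C with 50 uM CDCA (final).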

[7] = qHTS assay to identify small molecule agonists of the vitamin D receptor (VDR) signaling pathway - cell viability counter screen (AID 743224); also: series mostly up to about 63 µM; % is scaled to controls: 0 for no effect and ±100 for the full control effect; nearly all actives have a fitted effect of over 50% in size
Summary of the method: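 Luminescence from CellTiter-Glo, read after 30 min at room temperature, reports viability of VDR-bla cells treated with compounds for 16 h at 37C in the wells used for the beta-lactamase FRET read.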

[8] = qHTS assay to identify small molecule antagonists of the vitamin D receptor (VDR) signaling pathway - cell viability counter screen (AID 743225); also: % is scaled to controls: 0 for no effect and ±100 for the full control effect; nearly all actives have a fitted effect of over 50% in size
Summary of the method: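 In this counter screen, VDR-bla HEK 293T cells receive test compound plus 3 nM final calcitriol for 16 h at 37C. Room-temperature steps of 2 h with the beta-lactamase substrate, then 30 min with CellTiter-Glo, precede the luminescence read.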

[9] = qHTS assay to identify small molecule agonists of the NFkB signaling pathway (AID 1159509; active = well fitted curve in the direction sought with a large enough effect in the signal ratio in the repeat runs, not every such curve was filed as active; the % refers to the signal ratio; also: series mostly up to about 61 µM; % is scaled to controls: 0 for no effect and ±100 for the full control effect)
Summary of the method: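 ME-180 NFkB-bla, 2,000 cells/well, overnight plating; cpd pinned in DMSO, 5 h 37 C; B/G FRET substrate 1.5 h RT; ex 405, em 460/530 nm.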

[10] = qHTS assay to identify small molecule agonists of the NFkB signaling pathway - cell viability counter screen (AID 1159515; calls by dose curve; also: series mostly up to about 61 µM; % is scaled to controls: 0 for no effect and ±100 for the full control effect; nearly all actives have a fitted effect of over 55% in size)
Summary of the method: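 Luminescence from CellTiter-Glo (30 min, room temperature) gives viability, measured in the same wells as the beta-lactamase reporter read. Cells were NFkB-bla ME-180, 2,000 per well, treated 5 hr with compounds.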

[11] = qHTS assay to identify small molecule agonists of the endoplasmic reticulum stress response signaling pathway (AID 1159516; active = well fitted activation curve with a large enough effect in the signal ratio in the repeat runs, not every such curve was filed as active; the % refers to the signal ratio; also: % is scaled to controls: 0 for no effect and ±100 for the full control effect)
Summary of the method: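 Read-out is beta-lactamase cleavage of a FRET substrate (405 nm excitation; 460 and 530 nm emissions) in ESRE-bla HeLa cells after a 5 hr compound exposure at 37 C. Substrate incubation ran 2 hr at room temperature.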

[12] = qHTS assay to identify small molecule agonists of the endoplasmic reticulum stress response signaling pathway - cell viability counter screen (AID 1159517; calls by dose curve)
Summary of the method: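 CellTiter-Glo was added to wells already read for beta-lactamase FRET, and luminescence was recorded 30 min later. Cells: ESRE-bla HeLa, 1,500 per well, compound exposure 5 hr at 37 C.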

[13] = qHTS assay to identify small molecule antagonists of the retinoid-related orphan receptor gamma (ROR-gamma) signaling pathway - cell viability counter screen (AID 1159520)
Summary of the method: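 Tet-on ROR gamma CHO cells (1,000/well) were plated 4 hr, given compounds in DMSO for 2 hr at 37 C, then induced with 1 uM final doxycycline for 16 hr. Viability was read as ATP by CellTiter-Glo luminescence after 30 min.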

[14] = target: Nuclear receptor ROR-gamma (Homo sapiens) (UniProt P51449); test: qHTS assay to identify small molecule antagonists of the retinoid-related orphan receptor gamma (ROR-gamma) signaling pathway (AID 1159521; also: nearly all actives have a fitted effect of over 50% in size; also: potency is read from the fitted curve at half-maximal effect)
Summary of the method: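 Screening format: cell-based luciferase reporter in CHO cells with doxycycline-inducible RORγ. Compound pre-exposure lasts 2 h, doxycycline is 1 uM final, induction runs 16 h at 37 C, and ONE-Glo luminescence is read.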

[15] = qHTS assay to identify small molecule agonists of the AP-1 signaling pathway - cell viability counter screen (AID 1159525; calls by dose curve; also: nearly all actives have a fitted effect of over 55% in size)
Summary of the method: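 ME-180 AP-1-bla, 2500 cells/well, Opti-MEM + 0.5% dialyzed FBS; overnight 37 °C; cpd 15-pt titration, 5 h 37 °C; CellTiter-Glo 30 min RT; luminescence read; normalised to TOAB and DMSO controls.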

[16] = target: Vitamin D3 receptor (Homo sapiens) (UniProt P11473); test: qHTS assay to identify small molecule antagonists of the vitamin D receptor (VDR) signaling pathway (AID 743223; active = well fitted inhibition curve with a large enough effect in the signal ratio in the repeat runs, not every such curve was filed as active; the % refers to the signal ratio; also: % is scaled to controls: 0 for no effect and ±100 for the full control effect)
Chain of Vitamin D3 receptor (Homo sapiens) (P11473 whole entry, looked up): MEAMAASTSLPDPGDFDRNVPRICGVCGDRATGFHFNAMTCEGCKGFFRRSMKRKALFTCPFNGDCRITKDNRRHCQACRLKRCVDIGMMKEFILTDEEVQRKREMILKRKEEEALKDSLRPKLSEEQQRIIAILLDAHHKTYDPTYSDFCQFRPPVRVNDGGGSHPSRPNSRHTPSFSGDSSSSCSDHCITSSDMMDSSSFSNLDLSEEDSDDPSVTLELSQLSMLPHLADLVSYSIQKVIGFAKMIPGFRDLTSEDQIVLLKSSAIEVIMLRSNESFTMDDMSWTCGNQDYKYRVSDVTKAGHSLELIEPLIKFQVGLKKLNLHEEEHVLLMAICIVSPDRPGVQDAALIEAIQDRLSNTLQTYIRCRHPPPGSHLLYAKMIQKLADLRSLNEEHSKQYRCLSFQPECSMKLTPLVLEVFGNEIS
Summary of the method: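 Beta-lactamase activity in VDR-bla cells is measured by FRET substrate fluorescence (2 h, room temperature) after cells spend 16 h at 37C with test compound and 3 nM final 1alpha,25-dihydroxyvitamin D3.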

[17] = target: Vitamin D3 receptor (Homo sapiens) (UniProt P11473); test: qHTS assay to identify small molecule agonists of the vitamin D receptor (VDR) signaling pathway (AID 743222; calls by dose curve; also: % is scaled to controls: 0 for no effect and ±100 for the full control effect)
Summary of the method: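 VDR-bla cells, 2,000/well; 4 h preincubation 37C; cpd (DMSO) 16 h; LiveBLAzer B/G substrate 2 h RT; fluorescence intensity read.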

[18] = target: Bile acid receptor (Homo sapiens) (UniProt Q96RI1); test: qHTS assay to identify small molecule agonists of the farnesoid-X-receptor (FXR) signaling pathway (AID 743220; active = well fitted activation curve with a large enough effect in the signal ratio in the repeat runs, not every such curve was filed as active; the % refers to the signal ratio; also: % is scaled to controls: 0 for no effect and ±100 for the full control effect)
Chain of Bile acid receptor (Homo sapiens) (Q96RI1 whole entry, looked up): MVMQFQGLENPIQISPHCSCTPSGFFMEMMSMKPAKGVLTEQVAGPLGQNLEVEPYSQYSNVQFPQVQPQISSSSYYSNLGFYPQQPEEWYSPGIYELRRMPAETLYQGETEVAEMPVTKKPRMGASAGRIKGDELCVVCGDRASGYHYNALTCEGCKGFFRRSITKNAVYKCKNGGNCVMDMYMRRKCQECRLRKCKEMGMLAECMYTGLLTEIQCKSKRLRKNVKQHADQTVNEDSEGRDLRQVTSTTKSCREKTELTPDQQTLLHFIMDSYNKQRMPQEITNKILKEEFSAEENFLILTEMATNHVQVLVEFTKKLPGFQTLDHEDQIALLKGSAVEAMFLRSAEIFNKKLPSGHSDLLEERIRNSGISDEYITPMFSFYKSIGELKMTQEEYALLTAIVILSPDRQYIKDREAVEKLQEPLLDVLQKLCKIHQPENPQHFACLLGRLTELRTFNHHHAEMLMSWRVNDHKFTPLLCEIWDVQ
Summary of the method: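 Beta-lactamase reporter under UAS control in GeneBLAzer FXR HEK 293T cells (5000/well) measured with LiveBLAzer FRET substrate after 2 h at room temperature. Compound exposure lasted 16 h at 37C.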

[19] = target: Bile acid receptor (Homo sapiens) (UniProt Q96RI1); test: qHTS assay to identify small molecule antagonists of the farnesoid-X-receptor (FXR) signaling pathway (AID 743217; active = well fitted inhibition curve with a large enough effect in the signal ratio in the repeat runs, not every such curve was filed as active; the % refers to the signal ratio; also: % is scaled to controls: 0 for no effect and ±100 for the full control effect)
Summary of the method: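 HEK 293T FXR-UAS-bla, 5000 cells/well; compound + CDCA 50 uM final; 16 h, 37 °C; B/G FRET substrate 2 h RT; fluorescence.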

O=C(O)C(=O)Cc1c[nH]c2ccccc12
inactive: Potency [1] | outcome [2] | Potency [3] | outcome [4] | Potency [5] | outcome [6] | Potency [7] | Potency [8] | outcome [9] | outcome [10] | outcome [11] | outcome [12] | Potency [13] | Potency [14] | outcome [15]

ICCc1ccccc1
active: Potency [14] 59.9 µM
inactive: Potency [1] | outcome [2] | Potency [3] | outcome [4] | Potency [5] | outcome [16] | Potency [7] | Potency [8] | outcome [9] | outcome [10] | outcome [11] | outcome [12] | Potency [13] | outcome [15]

CN(C)CC[C@@H](c1ccc(Cl)cc1)c1ccccn1
inactive: Potency [1] | Potency [3] | Potency [5] | outcome [6] | Potency [7] | Potency [8] | outcome [9] | outcome [10] | outcome [11] | outcome [12] | Potency [13] | Potency [14] | outcome [15]

CC1=NN(c2cc(Cl)c(S(=O)(=O)O)cc2Cl)C(=O)C1N=Nc1ccc(S(=O)(=O)O)cc1 (stereo unspecified)
inactive: Potency [1] | Potency [3] | Potency [5] | outcome [6] | outcome [17] | outcome [16] | Potency [7] | Potency [8] | outcome [9] | outcome [10] | outcome [11] | outcome [12] | Potency [13] | Potency [14] | outcome [15]

O=C1Nc2ccc([N+](=O)[O-])cc2C1=O
inactive: Potency [1] | outcome [2] | Potency [3] | outcome [4] | Potency [5] | outcome [6] | Potency [7] | outcome [9] | outcome [10] | outcome [11] | outcome [12] | Potency [13] | Potency [14] | outcome [15]

OCc1c2ccccc2cc2ccccc12
inactive: Potency [1] | Potency [3] | outcome [4] | Potency [5] | outcome [6] | outcome [17] | outcome [16] | Potency [8] | outcome [9] | outcome [10] | outcome [11] | outcome [12] | Potency [13] | Potency [14] | outcome [15]

CCc1cc2cc(OC)c(OC)cc2c(Cc2ccccc2)n1
inactive: Potency [1] | outcome [2] | outcome [4] | Potency [5] | outcome [18] | outcome [6] | Potency [7] | Potency [8] | outcome [9] | outcome [10] | outcome [11] | outcome [12] | Potency [13] | Potency [14] | outcome [15]

Cc1nc(-c2ccccn2)ncc1C(=O)Nn1cc(C)c2cc(F)ccc21
inactive: outcome [2] | Potency [3] | outcome [19] | Potency [5] | outcome [6] | outcome [16] | Potency [7] | Potency [8] | outcome [9] | outcome [10] | outcome [11] | outcome [12] | Potency [13] | Potency [14] | outcome [15]

COc1ccc(Nc2ccc(OC)cc2)cc1
inactive: Potency [1] | Potency [5] | outcome [18] | outcome [6] | outcome [17] | outcome [16] | Potency [7] | Potency [8] | outcome [9] | outcome [10] | outcome [11] | outcome [12] | Potency [13] | Potency [14] | outcome [15]

CN1CCN(C2=Nc3cc(F)ccc3Cc3ccccc32)CC1
inactive: outcome [2] | Potency [3] | outcome [4] | Potency [5] | outcome [18] | outcome [17] | outcome [16] | Potency [7] | outcome [9] | outcome [10] | outcome [11] | outcome [12] | Potency [13] | Potency [14] | outcome [15]

Cc1cccc(C)c1NC(=O)CN1CCCCCC1
inactive: Potency [1] | outcome [2] | Potency [3] | outcome [4] | Potency [5] | outcome [6] | outcome [17] | outcome [16] | Potency [7] | Potency [8] | outcome [9] | outcome [10] | outcome [11] | outcome [12] | Potency [13] | Potency [14] | outcome [15]

CC1=C(CC(=O)O)c2cc(F)ccc2/C1=C\c1ccc(S(C)(=O)=O)cc1
inactive: Potency [1] | Potency [3] | Potency [5] | outcome [6] | Potency [7] | Potency [8] | outcome [9] | outcome [10] | outcome [11] | outcome [12] | Potency [13] | Potency [14] | outcome [15]

CCN(CCCc1ccccc1)CCCc1ccccc1
inactive: Potency [1] | outcome [2] | outcome [4] | outcome [19] | Potency [5] | outcome [18] | outcome [6] | outcome [17] | outcome [16] | Potency [7] | Potency [8] | outcome [9] | outcome [10] | outcome [11] | outcome [12] | Potency [13] | Potency [14] | outcome [15]

CC(C)=CCC[C@](C)(O)[C@@H]1CC=C(C)CC1
inactive: Potency [1] | outcome [2] | Potency [3] | Potency [5] | Potency [8] | outcome [9] | outcome [10] | outcome [11] | outcome [12] | Potency [13] | Potency [14] | outcome [15]

NC(Cc1ccc(F)cc1)C(=O)O (stereo unspecified)
inactive: activity change, negative = cytotoxicity [1] -0.221% [at 5.95 µM] | activation [2] 5.3% [at 5.95 µM] | viability change, negative = cytotoxic [3] 5.29% [at 6.26 µM] | ratio activity, negative = inhibition [4] 5.05% [at 6.26 µM] | viability change, negative = cytotoxic [5] 4.49% [at 5.95 µM] | activity change, negative = cytotoxicity [6] -10% [at 5.95 µM] | activation [17] 5.15% [at 6.01 µM] | activity change, negative = inhibition [16] 0.285% [at 6.95 µM] | activity change, negative = cytotoxicity [7] 0.52% [at 5.95 µM] | viability change, negative = cytotoxic [8] 2.79% [at 6.95 µM] | activation [9] -1.04% [at 6.95 µM] | activity, negative = cytotoxic [10] -7.23% [at 6.95 µM] | activation [11] -3.08% [at 6.95 µM] | activity change, negative = cytotoxicity [12] 0.188% [at 6.95 µM] | activity, negative = cytotoxicity [13] 9.21% [at 8.39 µM] | activity change, negative = inhibition [14] -13.5% [at 8.39 µM] | viability change, negative = cytotoxic [15] -5.13% [at 6.97 µM]

C=CCCC=C
inactive: Potency [1] | outcome [2] | outcome [4] | outcome [19] | Potency [5] | outcome [18] | outcome [6] | Potency [8] | outcome [9] | outcome [10] | outcome [11] | outcome [12] | Potency [13] | Potency [14] | outcome [15]

CCOC(=O)CS
inactive: outcome [2] | Potency [3] | outcome [4] | outcome [19] | Potency [5] | outcome [18] | outcome [6] | outcome [17] | outcome [16] | Potency [7] | outcome [9] | outcome [10] | outcome [11] | outcome [12] | Potency [13] | Potency [14] | outcome [15]
